Screens as filed in PubChem BioAssay.
JNK3 inh: JNK3 kinase activity inhibitors, primary screen, biochemical, human, purified enzyme; Mitogen-activated protein kinase 10 (Homo sapiens), P53779; HTS; inhibition, % at 8 µM; 0.61% of 60,000 active; in the data active means inhibition above about 17%;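 further: 0% = DMSO and 100% = reference inhibitor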
FXIIa inh mix: human factor XIIa inhibitors, primary screen, biochemical, pooled compound mixtures, fluorogenic substrate. purified FXIIa. inhibition, % at 5 µM. 0.2% of 62,000 active. AID 684, 2007;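 further: 0% = enzyme without compound and 100% = no enzyme blank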
HER2 expr 66K: inhibitors of Her2 protein expression, primary screen, SKBR-3 cells, AlphaScreen, 66K library; Receptor tyrosine-protein kinase erbB-2 (Homo sapiens), P04626; SKBR-3 HER2 protein level, 18-24 h; hits give low values; HER2 level % of control, % at 10 µM; 0.69% of 65,000 active;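 active means HER2 level under 5% of the carrier-only control; inconclusive means no clear call, values can overlap the other calls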;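 further: 100% = DMSO carrier and 0% = 500 nM PU-H71 HSP90 inhibitor; lower value means stronger loss of Her2 protein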
M1 antagonist: antagonists of rat M1 muscarinic receptor. CHO-M1 cells, Fluo-4 calcium, ACh EC80 antagonist mode; hits give low values. B-score at 10 µM. 3.4% of 64,000 active. AID 628, 2007;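 active means calcium fluorescence response, raw or row-and-column corrected B-score, differing from the plate sample mean either way at a set confidence level, mostly lower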
Target sequence (P08482 whole entry, looked up): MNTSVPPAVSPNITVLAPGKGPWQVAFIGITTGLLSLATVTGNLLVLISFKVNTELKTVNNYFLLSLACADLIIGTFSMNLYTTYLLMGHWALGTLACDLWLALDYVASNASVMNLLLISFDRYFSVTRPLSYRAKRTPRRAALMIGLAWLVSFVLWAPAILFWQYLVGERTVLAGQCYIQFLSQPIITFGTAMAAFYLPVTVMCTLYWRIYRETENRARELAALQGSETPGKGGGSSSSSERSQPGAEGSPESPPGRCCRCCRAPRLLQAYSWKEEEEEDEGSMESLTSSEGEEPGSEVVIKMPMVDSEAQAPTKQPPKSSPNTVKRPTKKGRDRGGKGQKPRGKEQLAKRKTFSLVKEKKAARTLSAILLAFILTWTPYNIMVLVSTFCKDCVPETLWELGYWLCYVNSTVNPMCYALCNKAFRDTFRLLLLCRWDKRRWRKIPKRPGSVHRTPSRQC
FXIa mix inh: FXIa protease inhibitors in compound pools, primary screen, biochemical, 10-compound mixtures. Coagulation factor XI (Homo sapiens), P03951. purified FXIa, fluorogenic substrate, pooled mixtures. inhibition, % at 5 µM. 0.19% of 62,000 active. AID 680, 2007;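 further: each value is inhibition by a whole ten-compound pool holding the compound; 0% = enzyme with no mixture and 100% = wells lacking enzyme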
M1 agonist: M1 muscarinic receptor agonists, primary screen, CHO-M1 cells, Fluo-4 calcium, agonist mode; Muscarinic acetylcholine receptor M1; Fluo-4 calcium fluorescence; hits give high values; B-score at 10 µM; 3% of 64,000 active;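 active means fluorescence rise, raw or as B-score row- and column-corrected plate score, outside the 99.7% band of its plate's samples, either direction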
M1 ag confirm: rat M1 muscarinic receptor agonists, confirmation, CHO-M1 cells, Fluo-4 calcium, duplicate retest. shares compounds with M1 agonist. Fluo-4 calcium fluorescence, agonist mode; actives lie on both sides. fluorescence change (max-min) at 10 µM. 19% of 1,700 active. AID 1488, 2009;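 active means fluorescence change differs from the solvent-only DMSO control mean at a set confidence level in both duplicate runs; inconclusive means differs from solvent-only control mean in just one of two runs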;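 further: an EC20 dose of acetylcholine follows compound addition during the same imaging run; raw fluorescence intensity difference in instrument units with no normalization to controls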
M4 ag counter: agonist activity at rat M4 receptor, confirmation, counter-screen for M1 allosteric modulator project, cell-based, agonist mode | fluorescence change (max-min) at 10 µM | 9% of 1,700 active | shares compounds with M1 agonist | CHO M4/Gqi5 cells, Fluo-4 calcium fluorescence; actives lie on both sides;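 active means fluorescence change differing from the plate's solvent-only control wells at 99.7% confidence in both duplicates, whether higher or lower; inconclusive means differs from solvent controls in only one of two duplicates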
Starred values were filed as active, the others as inactive; ? = inconclusive; . = no result given. A selection: hits, their analogues and other compounds. The true share with any hit is near 6.9%. Unless noted, no stated cut-off is given here; in the data, active means inhibition above about 20% (passing the limit was not always enough); inactive means the rest.

SMILES | JNK3 inh | FXIIa inh mix | HER2 expr 66K | M1 antagonist | FXIa mix inh | M1 agonist | M1 ag confirm | M4 ag counter
COC(=O)c1ccc(C(=O)OC)c(NC(=O)CCC(=O)O)c1 | -1 | 4 | 116 | 1.2 | 5 | 4.2* | -7.7 | -16
COc1ccccc1NC(=O)CSc1nnc(C)o1 | . | 3 | 68 | 0.078 | 5 | 2.4* | -12 | -29
c1ccc(-c2oc3ncnc(NCCN4CCOCC4)c3c2-c2ccccc2)cc1 | 0 | 4 | 83 | 0.052 | 2 | 0.78 | . | .
Nc1nnc(N2CCc3ccccc32)s1 | -24 | 4 | 59 | 0.34 | 2 | 3.4* | ? | -72*
CC1=C(C#N)C(=O)OC(C)(C)C1 | 9 | . | 114 | -1.2 | . | 15* | 39 | 33
CCOC(=O)c1c(C)[nH]c(C=Nc2ccccc2)c1O | 1 | 4 | 71 | -0.98 | 4 | -2.2* | -20 | -33
Cc1nc2ccc(NC(=O)N3CCSCC3)cc2nc1C | . | -22 | 81 | 0.55 | -6 | 0.4 | . | .
COC(=O)c1c(NC(=O)c2ccoc2C)sc2c1CCC2 | -1 | 11 | 76 | 0.23 | -10 | 2.2* | 0.42 | -44
O=C(COC(=O)c1c2c(nc3ccccc13)CCCC2)Nc1ccc2c(c1)OCO2 | . | . | 70 | -2* | . | 13* | ? | -16
O=C(Nc1ccc(CN2CCCCC2)cc1)c1ccc(Br)o1 | 1 | 7 | 95 | -0.45 | -15 | -1.4 | . | .
CC1Cc2nc(SCC(=O)NCc3ccco3)n(Cc3ccccc3)c(=O)c2S1 (stereo not given) | -5 | 9 | 84 | 0.4 | 8 | 1.3 | . | .
Cc1ccc(Cn2nnc(C(=O)Nc3cccc(C)c3C)c2N)cc1 | 0 | 5 | 96 | 0.014 | 3 | 7.5* | 4.2 | -62
Cc1cccc(S(=O)(=O)C(C#N)c2nc3ccccc3nc2N2CCCC2)c1 (stereo not given) | -4 | -16 | 53 | 0.3 | 3 | 6* | -3 | -11
Cc1ccccc1NS(=O)(=O)c1ccc(NC(=O)c2ccco2)cc1 | 5 | -14 | 102 | -0.026 | 3 | -1.4 | . | .
CCCCn1c(SCC(=O)Nc2nnc(C)s2)nnc1-c1ccoc1C | -6 | -23 | 89 | -0.4 | 6 | 3.2* | ? | -38
COc1ccc(-n2c(=O)c3ccccc3n(CC(=O)NC3CCCC3)c2=O)cc1 | 1 | -5 | 85 | . | 5 | . | . | .
CCOC(=O)C1CCN(c2nc3ccccc3nc2C(C#N)C(=O)OCCOC)CC1 (stereo not given) | -7 | 2 | 105 | -0.027 | 6 | 6.2* | 0 | -9.6
CCOC(=O)CC1=C(C(=O)OCC)C(c2ccc(OC)cc2OC)C(C#N)=C(N)O1 (stereo not given) | 1 | 3 | -20* | 1 | 2 | 7* | -1.7 | -43
Cc1cccc(N2CCN(C(=O)C3CCN(S(=O)(=O)c4cccc5nsnc45)CC3)CC2C)c1 (stereo not given) | 0 | -2 | 79 | -2 | -4 | 16* | -33* | -88
COc1ccc(OC)c(NC(=O)Cn2cc(C#N)c3cc(Br)ccc32)c1 | 4 | 8 | 133 | 0.096 | -22 | 0.02 | . | .
O=C(c1ccc(Br)o1)N(Cc1ccccc1)c1ccccn1 | . | 4 | . | 0.41 | 4 | 0.31 | . | .
O=C(CCn1c(=S)[nH]c2cc3c(cc2c1=O)OCO3)NCCN1CCCC1 | . | 3 | 110 | -0.38 | 11 | 0.11 | . | .
Cc1sc2nc(C(C)C)nc(SCC(=O)NCc3ccco3)c2c1C | -1 | 3 | 97 | -0.84 | 2 | 0.028 | . | .
COc1ccc(CCNc2oc(-c3ccccc3OC)nc2C#N)cc1OC | 5 | 2 | 82 | 0.35 | 4 | 3.6* | -22 | -74*
Cc1cc(S(=O)(=O)N2CCN(Cc3ccc4c(c3)OCO4)CC2)cc(C)c1N1CCCC1=O | -4 | 3 | 73 | 0.85 | 5 | 3.3* | -18 | -40
SMILES | JNK3 inh | FXIIa inh mix | HER2 expr 66K | M1 antagonist | FXIa mix inh | M1 agonist | M1 ag confirm | M4 ag counter
O=C(CCCCCn1c(=S)[nH]c2cc3c(cc2c1=O)OCO3)N1CCN(C2CCCCC2)CC1 | . | 0 | -16* | -5.1* | 9 | 2.1* | -23 | ?
CCC(=O)c1ccc(OCC(=O)Nc2nn3cnnc3s2)cc1 | . | 3 | . | -0.042 | 8 | 0.6 | . | .
CCOC(=O)CSc1nc(N2CCOCC2)c2c(c1C#N)CC(C)(C)N(C)C2 | -2 | . | 87 | -0.66 | . | 0.32 | . | .
Cc1ccc(C2C(C#N)=C(N)Oc3c2sc2ccccc32)o1 (stereo not given) | 5 | 4 | 6 | -0.052 | 4 | 109* | 165* | 53
CC(=O)Nc1nonc1NC(=O)CSc1ncn[nH]1 | 4 | 8 | 111 | -0.24 | 2 | -0.2 | . | .
O=C(c1ccco1)N1CCN(CC(O)COc2ccc3oc4ccccc4c3c2)CC1 (stereo not given) | -3 | 10 | 90 | -2.2 | 9 | 2.1 | . | .
O=C(Nc1cccc2nsnc12)C1CC(=O)N(c2ccccc2)C1 (stereo not given) | 1 | 6 | 93 | 0.015 | 3 | -2.7* | ? | ?
N#CC1=C(N)NC(SCc2ccccc2)=C(C#N)C12CCCCC2 | 3 | -12 | 102 | -1.4 | 5 | 0.72 | . | .
CCCCCCc1cc2cc(C(=O)NC)c(=N)oc2cc1O | -5 | . | 88 | -15* | . | 401* | 3193* | 2756*
Cc1cc(=O)n2nc(N3CCC(C(=O)NCCC4=CCCCC4)CC3)sc2n1 | -5 | 9 | 98 | 0.44 | 5 | -0.44 | . | .
O=c1nc2n(c3sc4c(c13)CCC4)Cc1ccccc1-2 | . | 0 | 20 | -1 | -4 | -0.15 | . | .
Cc1ccc2c(c1)NC(=O)C(CC(=O)N(C)Cc1ccccc1)O2 (stereo not given) | 0 | 2 | 63 | -1.1 | 2 | 0.36 | . | .
COC(=O)c1cccc(NC(=O)C2COc3ccccc3O2)c1 (stereo not given) | -9 | 4 | 114 | 0 | 0 | 1.2 | . | .
COc1ccc(C(=O)Nc2nncs2)cc1S(=O)(=O)N1CC(c2ccccc2)CC1=O (stereo not given) | -5 | 1 | 96 | -0.42 | -6 | 0.33 | . | .
